# From PubChem BioAssay
# The list shows a part of the results. Results filed as inconclusive are left out. Calls of active or inactive are those of the source.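 The calls were made as follows, unless noted: active = thallium entry rate above the same plate's blocked-transporter control wells by more than 3 SD; inconclusive = the two repeat wells disagree; inactive = the rest.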
# Key:
# [1] = inhibitors of TNFa-induced NFkB p65 translocation, primary screen, imaging, HUVEC, MLSMR starter and 10KST1 sets (AID 438;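 active = inhibition above 20% together with a positive visual image hit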;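 also: compound added about 3h40 before a 20 min TNFalpha stimulation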;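 as to inhibition: signal is the nuclear over cytoplasmic p65 intensity ratio per well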); conditions: HUVEC TNFa-induced p65 nuclear translocation; cell count: measured here: nuclei count (cytotoxicity indicator), at 2.08 µM; inhibition: at 2 µM, stronger effect = higher value, 0% TNFa-plus-vehicle, 100% no-TNFa wells
# [2] = reduction of polyQ htt aggregates in cells – imaging, exon1htt(103Q)mCFP cells, high-content imaging, primary screen (AID 483;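 active = visual image review flags a hit and inhibition of aggregation exceeds 20%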;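 also: compound exposure lasted 3 days before fixation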;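 as to nuclei count: percent of the per-plate median nuclei count of sample wells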); conditions: exon1htt(103Q)mCFP cell line, aggregate imaging, at 2 µM; inhibition of aggregation: stronger effect = higher value; nuclei count: measured here: cell count, toxicity
# [3] = endothelial E-selectin expression blockers – imaging, HUVEC, immunofluorescence, MLSMR starter and 10KST1 sets, primary screen (AID 487;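 active = visually confirmed hit in the image check and inhibition above 20%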;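 as to inhibition: signal is fraction of cell area covered by stained E-selectin grains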;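 as to nuclei count: 100% = median nuclei count of all wells on the same plate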); conditions: HUVEC TNFalpha-induced E-selectin immunofluorescence imaging, at 2 µM; inhibition: stronger effect = higher value; nuclei count: measured here: cell number, toxicity
# [4] = Primary imaging screen for DUSP6 inhibitors that restore phospho-Erk in transfected HeLa cells, chemical complementation (AID 609;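 active = compounds giving at least 50% inhibition in the cell-based MKP-3 phosphatase rescue imaging test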;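 as to inhibition: phospho-Erk level distribution per well compared with pooled transfected vehicle control wells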); conditions: HeLa MKP-3 transfected, phospho-Erk imaging KS statistic, at 10 µM, cells stimulated with TPA for 15 min
# [5] = biological target: Dual specificity protein phosphatase 6 (Homo sapiens) (UniProt Q16828); assay: as above; conditions: HeLa MKP-3 transfected, phospho-Erk imaging KS statistic; at 10 µM; stronger effect = higher value; cells stimulated with TPA for 15 min
# [6] = biological target: Voltage-gated potassium channel subunit beta-2 (Rattus norvegicus) (UniProt P62483); assay: inhibitors of rat Kvbeta2 reductase activity – biochemical, NADPH fluorescence, primary screen (AID 622;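 active = fluorescence slope higher than the sample average by over 3 SD, cut at about -0.22 in these data, passing the limit was not always enough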;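 also: slope of raw intensity against log time taken from 70 to 1610 s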); conditions: recombinant KvBeta, 4-cyanobenzaldehyde reduction, at 10 µM, stronger effect = higher value
# [7] = biological target: Voltage-gated potassium channel subunit beta-2 (Rattus norvegicus) (UniProt P62483); assay: enhancers of rat Kvbeta2 NADPH turnover – biochemical, NADPH fluorescence, primary screen (AID 623;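 active = NADPH fluorescence slope more negative than the mean of all samples by about 3 SD, 99.7% confidence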;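 also: fluorescence intensity change per second fitted from 20 to 320 s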); conditions: Recombinant KvBeta, NADPH fluorescence decrease slope, 10 min; at 10 µM; stronger effect = lower value
# [8] = biological target: Alpha-2C adrenergic receptor (Homo sapiens) (UniProt P18825); assay: compounds altering alpha2C-coupled GIRK flux – cell-based, HEK293 alpha2C/GIRK1/2, thallium flux, primary screen (AID 624;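 active = fluorescence slope after compound addition differing from the mean of all screened samples at 99.7% confidence, in either direction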;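 also: slope of fluorescence ratio to pre-addition baseline per second over 15 to 24 s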); conditions: thallium flux BTC fluorescence, at 10 µM, actives lie on both sides
# [9] = inhibitors of larval lipid processing in zebrafish, primary screen, whole organism, PED6 fluorescence, gall bladder and intestine (AID 686;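 active = a full or partial loss of lipid-probe fluorescence in the fish gall bladder, intestine or both, judged by eye; inactive = no fluorescence loss, or compound toxic to the fish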;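 also: larvae 5 to 7 days old with five fish per well; signal comes from phospholipase A2 cleavage of quenched PED6 carried via bile; overnight exposure to compound and PED6 before scoring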); conditions: Zebrafish larvae PED6 lipid processing, fluorescence scoring; screened at 20 µM (by protocol)
# [10] = biological target: Solute carrier family 12 member 5 (Homo sapiens) (UniProt Q9H2X9); assay: retest of KCC2 transport modulators without sodium – cell-based, HEK293 KCC2, thallium flux, secondary assay, confirmation (AID 1713;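 active = thallium flux slope above the same plate's solvent-only control mean plus 3 SD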); conditions: FluoZin2 fluorescence, at 10 µM, stronger effect = higher value
# [11] = PubChem AID 1714; conditions: HEK293-KCC2 + bumetanide/ouabain, thallium flux FluoZin2; at 10 µM; stronger effect = higher value;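 also: raw slope of fluorescence over initial fluorescence between 10 and 20 s after thallium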
# [12] = biological target: Solute carrier family 12 member 5 (Homo sapiens) (UniProt Q9H2X9); assay: retest of KCC2 transport modulation, ouabain-free – cell-based, HEK293 KCC2, thallium flux, FluoZin2, secondary assay 2, confirmation (AID 1715;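 active = thallium flux slope more than 3 SD above or below the plate's solvent-only control mean, mostly below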;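 also: raw slope with 0.1% DMSO as baseline and bumetanide as block control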); conditions: HEK293-KCC2, thallium flux FluoZin2 fluorescence; at 10 µM; actives lie on both sides; F/F0 rise rate, 10–20 s post-thallium
# [13] = compound effects on native HEK Tl+ uptake – HEK cells, counterscreen 1, counter-screen for KCC2 modulator project, confirmation (AID 1716;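 active = thallium flux rate significantly above the same plate's solvent-only control wells, beyond their mean plus 3 SD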); conditions: HEK293 parental cells, thallium flux FluoZin2, ouabain; at 10 µM; baseline-ratio fluorescence slope, 10–20 s after thallium
# [14] = loss of swimming-algae plug formation – whole organism, Chlamydomonas reinhardtii, WT vs cilia-less mutant, absorbance, 96-well, primary screen (AID 463189;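 active = inhibition at or above 50% relative to wild type and mutant plate controls; inactive = inhibition below 50%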;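 also: 0% = wild type cc124 cells in DMSO and 100% = ciliumless bld1 mutant cells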); conditions: Chlamydomonas reinhardtii gravitaxis, OD600 absorbance, 2 days; at 10 µM; stronger effect = higher value
# [15] = blockers of RIG-like receptor reporter activation – cell-based, Sendai virus stimulus, luciferase, 10K MLSCN set, TLR/RLR signaling modifier project, primary screen (AID 602276;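 active = inhibition at or above 50% at 10 µM; inactive = inhibition below 50%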;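 also: firefly luciferase from ISG56 promoter only with Renilla not read in this screen; 0% = Sendai virus plus DMSO and 100% = medium plus DMSO without virus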); conditions: HEK293 RL24 IRF3 luciferase reporter, at 10 µM, stronger effect = higher value
# [16] = TLR3 IRF3 reporter activation blockers – cell-based, poly I:C stimulus, luciferase, 10K MLSCN set, primary screen (AID 602277;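 active = inhibition of the reporter signal at or above 50%; inactive = inhibition below 50%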); conditions: HEK293-TLR3 RL24 IRF3 luciferase reporter, at 10 µM, stronger effect = higher value
# [17] = biological target: Solute carrier family 12 member 5 (Homo sapiens) (UniProt Q9H2X9); assay: modulation of KCC2 thallium flux in HEK cells – cell-based, ouabain, retest, confirmation (AID 1717;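 active = thallium flux slope beyond 3 SD from same-plate DMSO control mean in most replicates, usually higher, sometimes lower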;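 also: slope of initial-normalized fluorescence between seconds 10 and 20 after thallium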); conditions: HEK293-KCC2, thallium flux FluoZin2 fluorescence, at 10 µM, bidirectional: low = inhibitor, high = activator
# [18] = native HEK Tl+ uptake effects, second counter-screen – HEK cells, counterscreen 2, counter-screen for KCC2 modulator project, confirmation (AID 1718;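 active = thallium flux slope above the same plate's solvent-control mean plus 3 SD in both duplicate wells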;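 also: run without ouabain in cells lacking the KCC2 cotransporter; slope of fluorescence scaled to its starting value between 10 and 20 s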); conditions: HEK293 parental, thallium flux FluoZin-2 fluorescence slope; at 10 µM
# Sequence of Solute carrier family 12 member 5 (Homo sapiens) (Q9H2X9 whole entry, looked up): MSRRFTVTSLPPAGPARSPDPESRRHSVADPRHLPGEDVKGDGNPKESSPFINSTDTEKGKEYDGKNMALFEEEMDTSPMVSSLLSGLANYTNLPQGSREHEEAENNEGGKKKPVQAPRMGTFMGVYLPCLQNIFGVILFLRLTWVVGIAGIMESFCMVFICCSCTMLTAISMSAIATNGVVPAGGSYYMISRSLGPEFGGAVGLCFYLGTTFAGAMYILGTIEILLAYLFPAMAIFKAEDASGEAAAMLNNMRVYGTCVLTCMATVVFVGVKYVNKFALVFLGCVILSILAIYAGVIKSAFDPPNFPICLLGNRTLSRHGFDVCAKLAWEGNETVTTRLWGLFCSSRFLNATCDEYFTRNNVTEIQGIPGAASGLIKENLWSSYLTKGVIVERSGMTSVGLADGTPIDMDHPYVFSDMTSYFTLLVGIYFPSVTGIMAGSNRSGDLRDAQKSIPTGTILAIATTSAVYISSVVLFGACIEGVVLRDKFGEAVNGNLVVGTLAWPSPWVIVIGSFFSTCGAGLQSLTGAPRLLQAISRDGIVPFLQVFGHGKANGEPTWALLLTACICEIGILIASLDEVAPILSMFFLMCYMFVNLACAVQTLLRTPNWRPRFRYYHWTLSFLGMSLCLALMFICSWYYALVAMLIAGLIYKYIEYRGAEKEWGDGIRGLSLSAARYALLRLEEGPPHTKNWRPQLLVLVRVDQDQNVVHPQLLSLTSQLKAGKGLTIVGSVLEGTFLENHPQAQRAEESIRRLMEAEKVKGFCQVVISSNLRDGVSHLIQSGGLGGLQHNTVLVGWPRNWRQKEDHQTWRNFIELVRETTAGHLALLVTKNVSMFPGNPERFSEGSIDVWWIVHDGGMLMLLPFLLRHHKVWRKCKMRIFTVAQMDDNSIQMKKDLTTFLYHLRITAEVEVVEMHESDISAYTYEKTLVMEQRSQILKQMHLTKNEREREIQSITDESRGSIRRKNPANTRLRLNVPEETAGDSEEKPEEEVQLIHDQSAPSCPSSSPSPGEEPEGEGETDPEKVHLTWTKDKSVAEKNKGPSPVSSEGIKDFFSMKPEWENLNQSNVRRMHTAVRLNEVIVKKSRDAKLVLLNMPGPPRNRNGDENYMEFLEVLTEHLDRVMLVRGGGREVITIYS
# Sequence of Voltage-gated potassium channel subunit beta-2 (Rattus norvegicus) (P62483 whole entry, looked up): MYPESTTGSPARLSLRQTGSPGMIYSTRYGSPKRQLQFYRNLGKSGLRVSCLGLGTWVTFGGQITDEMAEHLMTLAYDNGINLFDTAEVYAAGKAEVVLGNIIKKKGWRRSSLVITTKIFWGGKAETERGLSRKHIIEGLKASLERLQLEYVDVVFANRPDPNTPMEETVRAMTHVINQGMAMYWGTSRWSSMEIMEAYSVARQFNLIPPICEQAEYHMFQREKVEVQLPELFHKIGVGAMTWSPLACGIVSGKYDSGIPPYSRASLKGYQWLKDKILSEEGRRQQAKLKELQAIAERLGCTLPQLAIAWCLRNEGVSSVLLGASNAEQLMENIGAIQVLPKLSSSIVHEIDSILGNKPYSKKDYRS
# Sequence of Dual specificity protein phosphatase 6 (Homo sapiens) (Q16828 whole entry, looked up): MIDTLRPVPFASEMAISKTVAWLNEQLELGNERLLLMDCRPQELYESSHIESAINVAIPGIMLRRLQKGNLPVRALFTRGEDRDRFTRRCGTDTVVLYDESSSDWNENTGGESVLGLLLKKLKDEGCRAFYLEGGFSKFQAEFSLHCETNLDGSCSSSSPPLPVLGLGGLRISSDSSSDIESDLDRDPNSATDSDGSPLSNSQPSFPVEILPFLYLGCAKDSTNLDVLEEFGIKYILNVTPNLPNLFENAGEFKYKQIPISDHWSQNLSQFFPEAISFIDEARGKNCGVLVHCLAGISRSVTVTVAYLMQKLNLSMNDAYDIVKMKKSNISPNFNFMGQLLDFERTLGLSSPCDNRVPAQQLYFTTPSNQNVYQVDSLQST
# Sequence of Alpha-2C adrenergic receptor (Homo sapiens) (P18825 whole entry, looked up): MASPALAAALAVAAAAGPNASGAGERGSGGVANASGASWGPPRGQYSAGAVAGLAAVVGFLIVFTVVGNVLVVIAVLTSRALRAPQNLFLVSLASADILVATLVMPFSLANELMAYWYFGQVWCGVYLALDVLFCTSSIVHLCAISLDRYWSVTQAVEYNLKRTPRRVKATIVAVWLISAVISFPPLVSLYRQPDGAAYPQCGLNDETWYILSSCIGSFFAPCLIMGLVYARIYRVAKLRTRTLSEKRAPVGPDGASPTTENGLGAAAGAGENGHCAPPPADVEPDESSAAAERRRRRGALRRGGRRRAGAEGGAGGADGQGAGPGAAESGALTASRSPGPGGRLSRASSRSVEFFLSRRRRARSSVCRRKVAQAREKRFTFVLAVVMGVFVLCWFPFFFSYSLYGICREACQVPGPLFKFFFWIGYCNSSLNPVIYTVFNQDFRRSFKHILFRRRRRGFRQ
compound,measurement,setting,value
O=c1c2ccccc2[nH]c(=S)n1CCN1CCC(=C(c2ccc(F)cc2)c2ccc(F)cc2)CC1,cell count,[1],603
same,inhibition,[1],-12.2% (inactive)
same,inhibition of aggregation,[2],12% (inactive)
same,nuclei count,[2],92.5%
same,inhibition,[3],-105% (inactive)
same,nuclei count,[3],132%
same,z-score,[4]; measured here: cell density z-score,-1.63
same,z-score,[4]; measured here: nuclear c-Myc green intensity z-score,-0.997
same,z-score,"[4]; measured here: nuclear pErk red intensity z-score, stronger effect = higher value",0.771
same,inhibition,[5],-4.44% (inactive)
same,fluorescence slope,[6],-0.452 (inactive)
same,NADPH fluorescence slope,[7],-0.000101 (inactive)
same,slope,[8],0.00649 (inactive)
same,outcome,[9],inactive
same,normalised thallium flux (F/F0 slope),[10],0.00677 (inactive)
same,normalized thallium flux,[11],0.0111 (active)
same,normalized thallium flux,[12],0.0294 (inactive)
same,thallium flux rate (normalised fluorescence),[13],0.00955 (active)
same,inhibition,[14],-8.89% (inactive)
same,inhibition,[15],8.28% (inactive)
same,inhibition,[16],23.8% (inactive)
Cn1c(CCCOc2ccc(Cl)cc2Cl)n[nH]c1=S,normalised thallium flux (F/F0 slope),[10],0.00558 (inactive)
same,normalized thallium flux,[11],0.00856 (active)
same,normalized thallium flux,[12],0.0217 (active)
same,"raw Tl+ flux slope (below DMSO = inhibition, above = activation)",[17],0.0131 (active)
same,thallium flux slope,[18],0.00939 (inactive)
Cn1c(C(=O)NCCc2ccsc2)cc2c(=O)n(C)c3ccccc3c21,normalised thallium flux (F/F0 slope),[10],0.00557 (inactive)
same,normalized thallium flux,[11],0.00386 (inactive)
same,"raw Tl+ flux slope (below DMSO = inhibition, above = activation)",[17],0.0126 (active)
same,thallium flux slope,[18],0.00931 (inactive)
CCCCn1c(SCC(=O)NCC2CCCO2)nc2ccc(N3CCOCC3)cc2c1=O (centres undefined),normalised thallium flux (F/F0 slope),[10],0.0177 (inactive)
same,normalized thallium flux,[11],0.0198 (active)
same,thallium flux rate (normalised fluorescence),[13],0.0094 (active)
same,"raw Tl+ flux slope (below DMSO = inhibition, above = activation)",[17],0.0187 (active)
same,thallium flux slope,[18],0.013 (active)
CCCCn1c(=S)[nH]c2ncccc2c1=O,normalised thallium flux (F/F0 slope),[10],0.0429 (active)
same,normalized thallium flux,[11],0.12 (active)
same,"raw Tl+ flux slope (below DMSO = inhibition, above = activation)",[17],0.0884 (active)
same,thallium flux slope,[18],0.0266 (active)
